Pf growth 48h: Primary qHTS for delayed death inhibitors of the malarial parasite plastid, 48 hour incubation | actives 5.9% (n = 310,000) | P. falciparum luciferase growth in erythrocytes, 48 h | Potency, µM (series often up to 28.7 µM), for the others: at the top dose activity change, negative = inhibition, actives largely listed as inhibitors; active = well fitted inhibition curve with a large enough effect; inconclusive = small, poorly fitted or top-dose-only effect, or another doubt; inactive = no such curve, though single readings can be large or run the other way; also: potency is read from the fitted curve at half-maximal effect; % is scaled to controls: 0 for no effect and ±100 for the full control effect
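First compound was added to culture medium, then infected red cells at 0.1% parasitemia and 2% hematocrit (final). After incubation at 37 C under 5% CO2, luciferase detection reagent was dispensed and light output recorded.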
NS1 inh: qHTS Assay for Inhibitors of Influenza NS1 Protein Function; Potency, µM (highest dose often 46.1 µM), for inactives: at the highest dose activity, positive = more growth; actives 0.4% (n = 270,000); also: potency is read from the fitted curve at half-maximal effect; actives are rising curves; nearly all actives have a fitted effect of over 50% in size
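Compounds were scored for reversing the slow growth caused by influenza A NS1 in S. cerevisiae, measured by optical density at 600 nm. Assay medium contained 2% galactose at pH 6.0; NS1-free yeast of the same strain were the positive control.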
SARS PLP yeast: qHTS of Yeast-based Assay for SARS-CoV PLP; actives 0.19% (n = 330,000); S. cerevisiae expressing SARS-CoV PLpro, growth rescue; Potency, µM (titrated, usually from 32.9 µM), for the others: at the highest dose activity, positive = growth rescue, most hits filed as activators; AID 485353, 2010; also: potency is read from the fitted curve at half-maximal effect; 0% is about no effect; nearly all actives have a fitted effect of over 55% in size
Shiga toxin inh: A qHTS for Small Molecule Inhibitors of Shiga Toxin | Vero cells, Shiga toxin protein synthesis inhibition reporter | inhibition, % at 38.7 µM | actives 9.2% (n = 290,000) | AID 2315, 2010; in the data active = inhibition mostly above about 28%, no sharp cut-off; inactive = mostly below about 43%; also: 0% is about no effect
Cycloheximide cs: Cycloheximide Counterscreen for Small Molecule Inhibitors of Shiga Toxin. max response, %. cell reporter, cycloheximide protein synthesis inhibition counterscreen. AID 2314, 2010. actives 12% (n = 300,000); in the data active = max response mostly above about 13%, no sharp cut-off; inactive = mostly below about 14%; also: read at 38.3 µM for the half of the compounds with a filed dose; 0% is about no effect
Pf growth 96h: Primary qHTS for delayed death inhibitors of the malarial parasite plastid, 96 hour incubation | actives 6.9% (n = 320,000) | AID 504834, 2011 | Potency, µM (top dose mostly 28.7 µM), inactives show top-dose activity change, negative = inhibition, hits mostly inhibitors | P. falciparum luciferase reporter growth, 96 h; active = well fitted inhibition curve with a large enough effect; inconclusive = small, poorly fitted or top-dose-only effect, or another doubt; inactive = no such curve, though single readings can be large or run the other way; also: potency is read from the fitted curve at half-maximal effect; % is scaled to controls: 0 for no effect and ±100 for the full control effect
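Plates of compound plus infected erythrocytes (2% hematocrit, 0.05% parasitemia final) incubate 96 hours, 37 C, 5% CO2. Detection reagent added; reduced luminescence from the parasites' luciferase reporter flags inhibition.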
NS1 inh valid: Assay for Inhibitors of Influenza NS1 Protein Function: Hit Validation; 1,400 tested, under 10 active; activity change, negative = inhibition, % at 32.9 µM; shares compounds with NS1 inh; influenza NS1 function cell assay, 15-point titration; also: 0% is about no effect
Flu PR8 replic: Assay for Inhibitors of Influenza NS1 Protein Function: Influenza virus replication assay in MDCK cells infected with virus A/PR/8/34; virus titer (log TCID50), log10 TCID50 at 5 µM; shares compounds with NS1 inh; MDCK infected influenza A/PR/8/34, virus titer TCID50; hits give low values; AID 504647, 2011; actives 30% (n = 95); call rule not given here
* = called active by the depositor; i = inactive; ? = inconclusive; nt = no result shown. In the library only some 21% were active in any assay of this set; here they are far more common. Unless noted, calls follow the shape of the full dose curve.

SMILES	Pf growth 48h	NS1 inh	SARS PLP yeast	Shiga toxin inh	Cycloheximide cs	Pf growth 96h	NS1 inh valid	others
Cc1cc(=O)oc2cc(OCC(=O)N/N=C/c3ccccc3[N+](=O)[O-])ccc12	-1%	19%	4%	4	0	?	nt
Cc1ccc(S(=O)(=O)c2cc3c(=O)n4ccccc4nc3n(CC3CCCO3)c2=N)cc1C (stereo not drawn)	3%	8.9µM*	-5%	24	-3	-20%	?
CC1CCC2(CC1)NC(=O)N(Cc1nc(-c3ccccc3)no1)C2=O (stereo not drawn)	6%	8.9µM*	-1%	11	6	nt	-1	Flu PR8 replic=8.5
COc1cc2c(cc1OC)CN(C(=S)Nc1ccc(C)cc1C)CC2	16%	-5%	-59%	-8	0	65%	nt
COc1ccc(C(=O)N/C(=C\c2ccco2)C(=O)NCc2ccco2)cc1	-6%	11%	?	-6	6	-20%	nt
CCc1ccccc1NC(=O)CNC(=O)c1cccc(S(=O)(=O)N2CCN(Cc3ccccc3)CC2)c1	?	nt	0%	nt	nt	-19%	nt
O=C(O)CC1=C(O)C(=O)N(c2ccccc2)C1c1ccc(Br)cc1 (stereo not drawn)	?	7.9µM*	6%	18	-2	0%	26
O=C1CC(N2CCSCC2)C(=O)N1c1cccc(Cl)c1 (stereo not drawn)	24%	nt	-17%	-8	-4	?	nt
O=C(N/N=C/c1cccc(O)c1)c1ccc(COc2ccccc2Br)cc1	4%	?	-7%	25	10	?	?
CCOc1ccc(CCNC(=O)Cc2nn[nH]n2)cc1OCC	-8%	?	-2%	-4	-2	18%	9
O=C(N/N=C1\CC2CC=CC12)c1ccc(COc2ccccc2)cc1 (stereo not drawn)	-17%	5.6µM*	-2%	20	10	?	-16
Cc1ccc(C(=O)NNC(=O)c2ccc(S(=O)(=O)N3CCCCC3)cc2)cc1	nt	nt	-3%	nt	nt	nt	nt
COC(=O)CCCC(=O)N1CCCC(C(=O)c2ccc(OC)cc2C)C1 (stereo not drawn)	4%	?	0%	9	5	15µM*	-11
O=C(N=C1SCC(=O)N1c1ccccc1Cl)c1ccco1	154%	11µM*	-5%	104*	30*	213%	26
CC(=O)Nc1ccccc1/C=C/c1ccc2c(C)cc(C)c(O)c2n1	-1%	-1%	-33%	-4	-2	?	nt
O=C(O)c1ccc(/C=C/c2nc3sc4c(c3c(=O)[nH]2)CCC4)cc1	0%	nt	0%	-13	-1	1%	nt
COc1ccccc1NC(=O)Cn1c(=O)n(CCc2c[nH]c3ccccc23)c(=O)c2cccnc21	?	11µM*	-2%	27	7	3%	26
O=C(/C=C/c1ccc(Br)cc1)c1ccc(NC2=NCCCS2)cc1	?	?	-10%	7	11	?	?
Cc1cc(C)n2ncc(C(=O)NCc3ccc(Cl)cc3)c2n1	nt	-76%	-22%	-7	19	?	nt
S=C(NCc1ccccn1)Nc1ccccc1	38%	15%	6%	10	7	66%	nt
CC12CCC(C(=O)N(CSC(=S)N/N=C\c3ccccc3Cl)C1=O)C2(C)C (stereo not drawn)	?	10µM*	?	1	0	?	?	Flu PR8 replic=6.5*
Oc1ccc(Nc2nc(-c3ccc(O)cc3)cs2)cc1	-50%	2.8µM*	7%	80*	54*	-23%	10
Cc1cc(C)c(S(C)(=O)=O)c(Oc2ccccc2C)n1	?	1µM*	24%	44	-1	29%	-5
CCOC(=O)N1CCC(NC(=O)c2ccc3c(c2)sc2nc(-c4ccccc4)cn23)CC1	1.3µM*	?	-8%	69*	39*	-20%	-12	Flu PR8 replic=7.5*
COc1ccc(/C(C)=N\NS(C)(=O)=O)c(OC)c1	29%	?	14%	6	4	41%	-3
SMILES	Pf growth 48h	NS1 inh	SARS PLP yeast	Shiga toxin inh	Cycloheximide cs	Pf growth 96h	NS1 inh valid	others
Cc1ccc(CSc2nc3ccccc3c(=O)n2C)cc1	-20%	-3%	0%	-5	1	-13%	nt
Cc1ccc(S(=O)(=O)Nc2ccccc2-c2ccccc2NS(=O)(=O)c2ccc(C)cc2)cc1	?	10µM*	-14%	15	4	40%	-35	Flu PR8 replic=8.5
COc1ccccc1-n1c(SCC(=O)NC(C)(C)C)nc(O)cc1=O	2.3µM*	8.9µM*	5%	27	8	35%	36	Flu PR8 replic=7.7
O=C(CSc1nnnn1-c1ccccc1)CC(=O)Nc1ccc(Cl)cc1	-40%	2.5µM*	-5%	17	8	-8%	10
Cc1ccc(OCCC(=O)N(CC(=O)Nc2ccccc2C(F)(F)F)Cc2ccco2)cc1	?	nt	-2%	nt	nt	?	nt
COc1ccc(Cl)cc1Nc1nc(-c2cccnc2)cs1	?	-25%	-12%	-1	11	2%	nt
O=C(O)CCN1C(=O)c2ccc(NC(=O)COc3ccccc3)cc2C1=O	43%	-4%	0%	1	1	9%	nt
FC(F)(F)c1ccc(Cl)c(NC(=S)NC2CC2)c1	6%	-1%	11%	-11	-2	-1%	nt
CC1=NN2C(=N)/C(=C\c3cc(C)n(-c4cccc(C)c4)c3C)C(=O)N=C2S1	?	13%	0%	-9	-1	?	nt
O=C(/C=C/c1ccc(Cl)c([N+](=O)[O-])c1)Nc1ccc(N2CCCC2)cc1	-24%	?	-11%	-7	-3	?	18
C/C(N)=C(/C#N)C(=O)CSc1n[nH]c(-c2ccccc2Br)n1	?	4µM*	8%	66*	46*	?	-1
COc1cc(/C=N/NC(=S)N/N=C/c2cc(OC)c(OC)c(OC)c2)cc(OC)c1OC	27%	11µM*	3%	87*	38*	5%	18

Screens: PubChem, National Center for Advancing Translational Sciences (NCATS)
